Experimental findings from PubChem BioAssay are described below.

A short description of test [1]: antimalarial activity against Dd2 strain (AID 2302;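 active = growth inhibition above 50% at the single 2 µM test dose, taken to imply half-maximal potency below 2 µM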;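 also: 0% = DMSO untreated growth and 100% = chloroquine plus artemisinin killed control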). The settings on record: P. falciparum Dd2 in RBCs, LDH growth readout, 72 h; at 2 µM; active compounds read high.
Test [2] is described as follows: human hepatoma cell viability loss – ATP luminescence, cytotoxicity control for P. falciparum antimalarial project, primary screen (AID 2303;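 active = inhibition above 50%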;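 also: 0% = DMSO wells and 100% = digitonin-killed cells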). The settings on record: HepG2 viability, 24-48 h, at 10 µM, active compounds read high.
For test [3], the target named is L-lactate dehydrogenase (Plasmodium falciparum (isolate CDC / Honduras)) (UniProt Q27743). Kind of test: PfLDH activity inhibition – cell lysate, 3D7 strain, counter-screen for P. falciparum growth inhibition project (AID 2304).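 Also: 0% = vehicle and 100% = reference inhibitor.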 To be noted: P. falciparum 3D7 crude extract, LDH APAD/NBT absorbance; at 2 µM; active compounds read high. In general terms: Counterscreens check selectivity or assay interference.
Sequence of L-lactate dehydrogenase (Plasmodium falciparum (isolate CDC / Honduras)) (Q27743 whole entry, looked up): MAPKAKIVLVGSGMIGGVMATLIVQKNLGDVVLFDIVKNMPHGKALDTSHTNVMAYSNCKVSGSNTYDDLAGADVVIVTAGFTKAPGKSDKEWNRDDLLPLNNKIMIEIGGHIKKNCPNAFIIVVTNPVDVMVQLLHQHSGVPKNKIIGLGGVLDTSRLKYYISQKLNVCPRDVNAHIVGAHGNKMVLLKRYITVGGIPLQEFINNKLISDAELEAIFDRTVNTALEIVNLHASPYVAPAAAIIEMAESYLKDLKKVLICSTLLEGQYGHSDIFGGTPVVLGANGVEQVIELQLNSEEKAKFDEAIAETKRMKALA

Test [4] can be described thus: inhibition of 3D7 malaria parasite growth – strain 3D7 (AID 2306).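 Also: 0% = DMSO wells and 100% = chloroquine plus artemisinin control wells.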 To be noted: P. falciparum 3D7 erythrocytic growth, LDH absorbance, 72 h; at 2 µM; active compounds read high.
The target in test [5] is Calcium-dependent protein kinase 1 (Plasmodium falciparum (isolate 3D7)) (UniProt P62344). Kind of test: PfCDPK1 kinase inhibitors, biochemical, TCAMS library (AID 1159585; cut-off not given, nearly all actives have IC50 up to about 0.98 µM;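 also: inhibitors leave more ATP so luminescence rises with inhibition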). The settings on record: recombinant PfCDPK1, Kinase-Glo ATP depletion luminescence. For orientation: In Kinase-Glo more light means more ATP remaining.
Sequence of Calcium-dependent protein kinase 1 (Plasmodium falciparum (isolate 3D7)) (P62344 whole entry, looked up): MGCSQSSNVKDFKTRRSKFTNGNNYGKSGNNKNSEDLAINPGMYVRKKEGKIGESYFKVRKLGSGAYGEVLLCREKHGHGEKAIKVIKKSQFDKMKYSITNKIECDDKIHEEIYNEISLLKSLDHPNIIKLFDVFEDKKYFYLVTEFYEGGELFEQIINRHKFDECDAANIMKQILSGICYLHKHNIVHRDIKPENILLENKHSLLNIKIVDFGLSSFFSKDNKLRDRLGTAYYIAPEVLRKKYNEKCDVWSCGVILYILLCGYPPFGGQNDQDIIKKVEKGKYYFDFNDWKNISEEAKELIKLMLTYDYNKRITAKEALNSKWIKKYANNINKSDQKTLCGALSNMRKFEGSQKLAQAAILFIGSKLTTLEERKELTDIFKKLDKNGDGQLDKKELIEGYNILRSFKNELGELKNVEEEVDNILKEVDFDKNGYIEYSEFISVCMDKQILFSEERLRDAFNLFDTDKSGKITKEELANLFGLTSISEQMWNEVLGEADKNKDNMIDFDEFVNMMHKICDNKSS
The target of test [6] is Plasmodium falciparum protein kinase 6 (PK6, PF3D7_1337100) (UniProt Q8IDW1). The experiment in a line: PfPK6 kinase inhibitors, biochemical, TCAMS library (AID 1159586). To be noted: recombinant PfPK6, Kinase-Glo ATP depletion luminescence.
Sequence of Plasmodium falciparum protein kinase 6 (PK6, PF3D7_1337100) (Q8IDW1 1-305): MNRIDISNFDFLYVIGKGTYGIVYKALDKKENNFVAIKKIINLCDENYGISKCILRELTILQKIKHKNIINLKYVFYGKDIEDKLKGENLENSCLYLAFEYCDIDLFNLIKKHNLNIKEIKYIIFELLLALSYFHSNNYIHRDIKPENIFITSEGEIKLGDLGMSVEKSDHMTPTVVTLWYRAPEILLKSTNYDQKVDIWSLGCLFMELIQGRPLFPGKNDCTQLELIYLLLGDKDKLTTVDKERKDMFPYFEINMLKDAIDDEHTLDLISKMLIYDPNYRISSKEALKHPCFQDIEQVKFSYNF
The target of test [7] is Protein kinase 7 (PK7), Plasmodium falciparum 3D7 (PF3D7_0213400) (UniProt Q7YTF7). The experiment in a line: inhibition of Plasmodium PK7 catalytic activity – biochemical, TCAMS antimalarial set, Kinase-Glo luminescence (AID 1159587). To be noted: recombinant PfPK7, Kinase-Glo ATP depletion luminescence.
Sequence of Protein kinase 7 (PK7), Plasmodium falciparum 3D7 (PF3D7_0213400) (Q7YTF7 1-343): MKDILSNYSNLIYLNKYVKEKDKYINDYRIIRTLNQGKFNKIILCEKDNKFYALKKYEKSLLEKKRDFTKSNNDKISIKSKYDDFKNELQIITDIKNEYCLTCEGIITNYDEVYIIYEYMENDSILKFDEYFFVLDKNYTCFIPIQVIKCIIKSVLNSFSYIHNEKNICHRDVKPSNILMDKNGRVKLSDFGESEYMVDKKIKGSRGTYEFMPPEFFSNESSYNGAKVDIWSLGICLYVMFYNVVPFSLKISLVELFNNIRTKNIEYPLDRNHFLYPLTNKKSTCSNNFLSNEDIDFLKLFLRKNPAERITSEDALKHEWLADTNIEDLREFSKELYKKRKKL
Test [8] has as its target Calcium-dependent protein kinase 4 (Plasmodium falciparum (isolate 3D7)) (UniProt Q8IBS5). Kind of test: PfCDPK4 kinase inhibitors, biochemical, TCAMS library (AID 1159588; cut-off not given, nearly all actives have IC50 up to about 0.91 µM). The settings on record: recombinant PfCDPK4, Kinase-Glo ATP depletion luminescence.

The structures appear in SMILES notation. Values without a mark were called inactive. For some of these results: Potency and affinity values are given separately. Activity calls are given as the source filed them. Unless noted, no rule for the calls is given here.

Sequence of Calcium-dependent protein kinase 4 (Plasmodium falciparum (isolate 3D7)) (Q8IBS5 whole entry, looked up): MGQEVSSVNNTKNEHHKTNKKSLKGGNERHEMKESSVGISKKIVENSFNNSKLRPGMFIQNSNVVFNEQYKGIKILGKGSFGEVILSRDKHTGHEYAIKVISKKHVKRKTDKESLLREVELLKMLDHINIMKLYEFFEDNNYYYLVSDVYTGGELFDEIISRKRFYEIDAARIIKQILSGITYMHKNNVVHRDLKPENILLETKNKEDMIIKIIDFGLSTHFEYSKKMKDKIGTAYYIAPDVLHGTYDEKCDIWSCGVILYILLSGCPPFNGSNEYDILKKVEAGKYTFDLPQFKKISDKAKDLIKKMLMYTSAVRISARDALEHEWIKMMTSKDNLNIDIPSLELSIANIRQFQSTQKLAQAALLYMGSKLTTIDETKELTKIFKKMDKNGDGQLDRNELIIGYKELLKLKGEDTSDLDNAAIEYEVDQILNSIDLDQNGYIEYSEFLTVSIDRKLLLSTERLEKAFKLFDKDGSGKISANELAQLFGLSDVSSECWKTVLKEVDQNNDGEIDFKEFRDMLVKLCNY

As for `CC(C)(C)NS(=O)(=O)c1cc(C(=O)N2CCC(CCN3CCC(C(=O)c4ccc(F)cc4)CC3)(c3cccc(F)c3)CC2)c(Cl)cc1F`, the growth inhibition in test [1] and in test [4] was 99% (active) in each case. Further, the values for the inhibition in test [2] and in test [3] were -1% and 4%, respectively. In addition, the result in test [5], in test [6], in test [7] and in test [8] was inactive.
For the compound `CN(C)CC1CCCN1Cc1ccccc1-c1cnn(C)c(=O)c1Oc1ccccc1F` (stereo not given), the growth inhibition was 27% in test [1] and 95% (active) in test [4]. Further, the results for the inhibition in test [2] and in test [3] were 18% and -1%, respectively. Further, the outcome in test [5], in test [6], in test [7] and in test [8] was inactive.
Turning to `CCCC(C)NC[C@@H](O)[C@H](Cc1ccccc1)NC(=O)c1cc(NCC)cc(N2CCCCS2(=O)=O)c1` (stereo not given in full), the growth inhibition in test [1] was 98% (active); in test [4], 101% (active). Further, the results for the inhibition in test [2] and in test [3] were -4% and -2%, respectively. Also, the outcome in test [5], in test [6], in test [7] and in test [8] was inactive.
Regarding `CC(C)C[C@H](NC(=O)[C@H](Cc1ccccc1)N(C[C@H](Cc1ccccc1)NC(=O)OC(C)(C)C)C(=O)C(F)(F)F)C(=O)NC1CCN(Cc2ccccc2)CC1`, the growth inhibition in test [1] is 82% (active); in test [4], 92% (active). For the same compound, the inhibition (in general, the change of the read-out against control, counted positive when it falls) was 13% in test [2] and -5% in test [3]. Further, the result in test [5], in test [6], in test [7] and in test [8] was inactive.
`O=C(NNC(=O)c1ccc(CCN2CCC(c3nc(COCC(F)(F)F)c(-c4ccc(F)cc4)o3)CC2)cc1)Nc1ccc(Oc2ccccc2)cc1`: the growth inhibition in test [1] was 89% (active); in test [4] it was 102% (active). In addition, the inhibition in test [2] was 38%; in test [3], 4%. Also, the outcome in test [5], in test [6], in test [7] and in test [8] was inactive.
With `CCOP(=O)(OCC)c1ccc(OC)c(-c2ccc[nH]2)c1`, the growth inhibition in test [1] was 10%; in test [4] it was 95% (active). Moreover, the inhibition in test [2] is -13%; in test [3] it was -2%. Also, the outcome in test [5], in test [6], in test [7] and in test [8] was inactive.
On to `CNc1ccc(CNCc2cccc(-c3ccc(-c4nc5c(C)cccc5[nH]4)s3)c2)cc1`, for which the values for the growth inhibition in test [1] and in test [4] were 88% (active) and 101% (active), respectively. The inhibition was 23% in test [2] and -2% in test [3]. In addition, the result in test [5], in test [6], in test [7] and in test [8] was inactive.
In the case of `CCc1cc(-c2onc(C(F)(F)F)c2-c2ccccc2)c(O)cc1OC`, the values for the growth inhibition in test [1] and in test [4] were 73% (active) and 98% (active), respectively. Moreover, the inhibition in test [2] is 16%; in test [3], -2%. Moreover, the result in test [5], in test [6], in test [7] and in test [8] was inactive.
Turning to `Cc1nc2nc(N)nc(N)c2c(C)c1Cc1ccc(O)cc1`, the growth inhibition in test [1] was 0%; in test [4], 94% (active). The figures for the inhibition in test [2] and in test [3] were 64% (active) and 1%, respectively. Besides, the outcome in test [5], in test [6], in test [7] and in test [8] was inactive.
In the case of `COc1ccc(CNCc2ccc(-c3ccc(CNCCc4ccccc4)cn3)cc2)cn1`, the growth inhibition in test [1] is 44%; in test [4], 97% (active). Moreover, the inhibition was 16% in test [2] and 1% in test [3]. For the same compound, the outcome in test [5], in test [6], in test [7] and in test [8] was inactive.
As for `O=C(CSc1nc(-c2ccccc2Cl)ns1)Nc1cccc(F)c1`, the results for the growth inhibition in test [1] and in test [4] were 81% (active) and 93% (active), respectively. The inhibition in test [2] is -5%; in test [3] it was -1%. Besides, the outcome in test [5], in test [6], in test [7] and in test [8] was inactive.
With `CSc1ccc(NC(=O)Nc2cc(C)nc3ccccc23)cc1Br`, the growth inhibition was 66% (active) in test [1] and 101% (active) in test [4]. The inhibition was 7% in test [2] and -6% in test [3]. The result in test [5], in test [6], in test [7] and in test [8] was inactive.
As to `O=C(c1cc(-c2ccccc2)n[nH]1)N1CCN(S(=O)(=O)c2ccc(Cl)s2)CC1`, the growth inhibition in test [1] was 81% (active); in test [4], 88% (active). For the same compound, the inhibition is 9% in test [2] and 1% in test [3]. In addition, the result in test [5], in test [6], in test [7] and in test [8] was inactive.
Turning to `c1ccc2[nH]c(-c3ccc(-c4ccc(CN5CCN(CCN6CCOCC6)CC5)cc4)s3)nc2c1`, the growth inhibition in test [1] and in test [4] was 100% (active) each time. For the same compound, the inhibition in test [2] was 39%; in test [3] it was -2%. Besides, the result in test [5], in test [6], in test [7] and in test [8] was inactive.
As to `CC(C)CC1(C(=O)OC(C)(C)C)CC(C(=O)OC(C)(C)C)C(c2cccs2)N1C(=O)c1ccc(C(C)(C)C)cc1` (stereo not given), the growth inhibition in test [1] was 100% (active); in test [4] it was 101% (active). Besides, the results for the inhibition in test [2] and in test [3] were 21% and -2%, respectively. Moreover, the outcome in test [5], in test [6], in test [7] and in test [8] was inactive.
Turning to `COc1ccc(Nc2ccnc3cc4ccccc4cc23)cc1`, the results for the growth inhibition in test [1] and in test [4] were 73% (active) and 101% (active), respectively. Also, the inhibition was 32% in test [2] and 3% in test [3]. The outcome in test [5], in test [6], in test [7] and in test [8] was inactive.
In the case of `CS(=O)(=O)NCCCNCc1ccc(-c2ccc(-c3nc4ccc(F)cc4[nH]3)cc2)cc1`, the growth inhibition in test [1] was 97% (active); in test [4] it was 100% (active). The values for the inhibition in test [2] and in test [3] were 17% and -1%, respectively. Further, the result in test [5], in test [6], in test [7] and in test [8] was inactive.
`COc1ccc(CN2CCCN(Cc3cccc(NC(=O)c4ccc5ccccc5c4)c3)CC2)cc1`: the growth inhibition in test [1] was 11%; in test [4] it was 93% (active). Moreover, the inhibition in test [2] was 27%; in test [3] it was -5%. Further, the result in test [5], in test [6], in test [7] and in test [8] was inactive.
Regarding `COc1cccc(C(=O)[C@H]2C[C@@H]2CN(C)CC(O)c2cc(C)c(OC)cc2C)c1` (stereo not given in full), the growth inhibition in test [1] is 73% (active); in test [4], 88% (active). The inhibition is 8% in test [2] and 2% in test [3]. Moreover, the result in test [5], in test [6], in test [7] and in test [8] was inactive.
For the compound `O=C(/C=C/c1ccc(Cl)cc1)NCCCCCN1CCCN(C(=O)Nc2cccc(Cl)c2)CC1`, the growth inhibition in test [1] was 10%; in test [4] it was 85% (active). Also, the inhibition in test [2] was 19%; in test [3] it was -3%. The result in test [5], in test [6], in test [7] and in test [8] was inactive.
